Among the data in ChEMBL document CHEMBL1961873, “Compounds: GSK PKIS; Assays: Nanosyn kinase panel” (2012) are inhibition values, retold here.

As usually defined, the inhibition is the relative decrease from the control value, in per cent.

For assay [1], the target named is Protein kinase C gamma type (Homo sapiens) (UniProt P05129). The note with it: at 1 µM.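 Further: each value is an averaged percent inhibition of the enzyme.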
Assay [2] addresses T1, Protein kinase C iota type (Homo sapiens) (UniProt P41743).
T1 sequence (whole entry): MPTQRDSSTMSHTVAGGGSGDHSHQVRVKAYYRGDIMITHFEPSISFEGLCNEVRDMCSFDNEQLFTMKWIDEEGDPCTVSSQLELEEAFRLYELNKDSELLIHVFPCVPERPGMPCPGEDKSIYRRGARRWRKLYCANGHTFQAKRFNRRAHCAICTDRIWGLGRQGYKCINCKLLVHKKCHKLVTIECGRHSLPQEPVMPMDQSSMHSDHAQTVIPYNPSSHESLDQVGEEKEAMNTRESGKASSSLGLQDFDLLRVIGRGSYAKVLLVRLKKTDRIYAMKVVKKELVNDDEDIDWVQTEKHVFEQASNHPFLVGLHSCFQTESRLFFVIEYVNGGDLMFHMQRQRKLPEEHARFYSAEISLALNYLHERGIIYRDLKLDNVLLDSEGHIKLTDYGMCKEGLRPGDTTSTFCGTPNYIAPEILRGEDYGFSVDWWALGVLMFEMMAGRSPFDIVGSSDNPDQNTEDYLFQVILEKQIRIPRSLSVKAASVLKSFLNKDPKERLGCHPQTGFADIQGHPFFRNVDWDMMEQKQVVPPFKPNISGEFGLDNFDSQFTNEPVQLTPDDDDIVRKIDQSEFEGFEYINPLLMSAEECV
The conditions noted are these: at 0.1 µM.

Assay [3] addresses T1, Protein kinase C iota type (Homo sapiens). The note with it: at 1 µM.
For assay [4], the target named is Protein kinase C theta type (Homo sapiens) (UniProt Q04759). The conditions noted are these: at 0.1 µM.
Assay [5] shares this target. The note with it: at 1 µM.
Assay [6] concerns the target Protein kinase C beta type (Homo sapiens) (UniProt P05771). The note with it: at 0.1 µM.
Assay [7] has the same target. The conditions noted are these: at 1 µM.
Assay [8] has as its target T2, Serine/threonine-protein kinase D1 (Homo sapiens) (UniProt Q15139).
T2 sequence (whole entry): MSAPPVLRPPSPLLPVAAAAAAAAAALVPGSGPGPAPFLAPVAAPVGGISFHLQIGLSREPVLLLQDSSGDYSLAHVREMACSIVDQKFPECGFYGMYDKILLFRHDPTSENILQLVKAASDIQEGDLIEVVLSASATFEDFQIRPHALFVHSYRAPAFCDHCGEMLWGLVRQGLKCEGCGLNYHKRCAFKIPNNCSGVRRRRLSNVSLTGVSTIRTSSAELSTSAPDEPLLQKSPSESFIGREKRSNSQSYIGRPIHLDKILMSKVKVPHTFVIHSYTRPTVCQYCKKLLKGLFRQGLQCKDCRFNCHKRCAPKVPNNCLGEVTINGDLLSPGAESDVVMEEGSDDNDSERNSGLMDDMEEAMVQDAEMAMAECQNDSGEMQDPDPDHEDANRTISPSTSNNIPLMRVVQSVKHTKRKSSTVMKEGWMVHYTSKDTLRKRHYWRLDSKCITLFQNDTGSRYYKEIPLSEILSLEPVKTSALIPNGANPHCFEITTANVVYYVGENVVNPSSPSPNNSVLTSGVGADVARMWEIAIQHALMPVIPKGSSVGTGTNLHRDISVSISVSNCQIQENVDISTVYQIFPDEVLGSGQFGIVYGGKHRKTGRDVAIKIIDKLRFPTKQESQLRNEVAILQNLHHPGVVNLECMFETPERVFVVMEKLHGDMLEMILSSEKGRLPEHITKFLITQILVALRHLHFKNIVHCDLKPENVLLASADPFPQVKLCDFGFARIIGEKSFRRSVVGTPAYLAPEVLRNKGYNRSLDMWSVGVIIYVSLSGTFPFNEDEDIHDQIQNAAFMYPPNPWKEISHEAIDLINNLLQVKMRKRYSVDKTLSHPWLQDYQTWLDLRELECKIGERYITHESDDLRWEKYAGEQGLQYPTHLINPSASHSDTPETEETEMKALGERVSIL
The conditions noted are these: at 0.1 µM.

Assay [9] has as its target T2, Serine/threonine-protein kinase D1 (Homo sapiens). The conditions noted are these: at 1 µM.
Assay [10] has as its target T3, Serine/threonine-protein kinase D2 (Homo sapiens) (UniProt Q9BZL6).
T3 sequence (whole entry): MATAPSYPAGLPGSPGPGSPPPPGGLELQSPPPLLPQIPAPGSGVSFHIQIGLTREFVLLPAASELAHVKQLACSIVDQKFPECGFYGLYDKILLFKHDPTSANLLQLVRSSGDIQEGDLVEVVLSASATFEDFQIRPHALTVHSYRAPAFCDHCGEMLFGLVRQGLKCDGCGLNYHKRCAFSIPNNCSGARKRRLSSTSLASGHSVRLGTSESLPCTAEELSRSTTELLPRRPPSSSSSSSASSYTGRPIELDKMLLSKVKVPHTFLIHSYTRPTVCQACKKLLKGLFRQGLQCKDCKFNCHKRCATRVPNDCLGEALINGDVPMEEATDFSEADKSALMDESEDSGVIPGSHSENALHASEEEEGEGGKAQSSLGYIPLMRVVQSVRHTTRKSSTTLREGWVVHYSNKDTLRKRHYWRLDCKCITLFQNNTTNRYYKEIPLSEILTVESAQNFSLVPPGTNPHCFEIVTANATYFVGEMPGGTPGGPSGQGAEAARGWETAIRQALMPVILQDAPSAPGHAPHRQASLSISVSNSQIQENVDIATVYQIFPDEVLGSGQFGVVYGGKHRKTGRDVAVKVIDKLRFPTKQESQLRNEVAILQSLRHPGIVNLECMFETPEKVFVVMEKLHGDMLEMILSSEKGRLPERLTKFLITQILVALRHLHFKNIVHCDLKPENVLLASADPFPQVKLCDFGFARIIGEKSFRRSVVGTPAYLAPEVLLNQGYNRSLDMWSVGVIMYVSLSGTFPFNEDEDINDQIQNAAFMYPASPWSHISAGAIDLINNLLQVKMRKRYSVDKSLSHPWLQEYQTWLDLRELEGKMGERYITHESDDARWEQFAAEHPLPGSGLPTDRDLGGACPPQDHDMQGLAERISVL
The conditions noted are these: at 0.1 µM.

Assay [11] deals with T3, Serine/threonine-protein kinase D2 (Homo sapiens). The note with it: at 1 µM.
For assay [12], the target named is T4, Serine/threonine-protein kinase D3 (Homo sapiens) (UniProt O94806).
T4 sequence (whole entry): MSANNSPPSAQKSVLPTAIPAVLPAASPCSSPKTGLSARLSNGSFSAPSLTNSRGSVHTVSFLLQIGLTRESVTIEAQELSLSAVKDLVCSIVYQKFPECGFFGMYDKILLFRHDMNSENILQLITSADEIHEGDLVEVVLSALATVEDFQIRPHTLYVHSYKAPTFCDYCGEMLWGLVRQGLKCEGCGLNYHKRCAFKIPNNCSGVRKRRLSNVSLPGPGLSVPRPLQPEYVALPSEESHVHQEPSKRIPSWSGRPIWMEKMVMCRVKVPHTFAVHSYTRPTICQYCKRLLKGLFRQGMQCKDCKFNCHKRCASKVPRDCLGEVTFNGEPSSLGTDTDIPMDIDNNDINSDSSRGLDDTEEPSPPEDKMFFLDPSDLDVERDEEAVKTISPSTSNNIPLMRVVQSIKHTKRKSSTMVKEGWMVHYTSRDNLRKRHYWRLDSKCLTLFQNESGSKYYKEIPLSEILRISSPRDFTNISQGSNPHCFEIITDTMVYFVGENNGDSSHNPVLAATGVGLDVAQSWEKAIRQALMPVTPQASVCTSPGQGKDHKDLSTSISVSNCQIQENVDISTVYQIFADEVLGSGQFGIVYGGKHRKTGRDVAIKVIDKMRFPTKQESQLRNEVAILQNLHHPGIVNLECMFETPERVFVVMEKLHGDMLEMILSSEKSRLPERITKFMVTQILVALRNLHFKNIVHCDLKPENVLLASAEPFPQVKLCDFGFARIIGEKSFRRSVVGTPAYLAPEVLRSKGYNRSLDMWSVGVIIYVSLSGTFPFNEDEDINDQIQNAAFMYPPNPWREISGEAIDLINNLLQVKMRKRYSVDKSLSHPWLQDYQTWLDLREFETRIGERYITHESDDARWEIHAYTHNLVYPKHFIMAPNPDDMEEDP
The conditions noted are these: at 0.1 µM.

Assay [13] has as its target T4, Serine/threonine-protein kinase D3 (Homo sapiens). The conditions noted are these: at 1 µM.
The target of assay [14] is T5, cGMP-dependent protein kinase 1 (Homo sapiens) (UniProt Q13976).
T5 sequence (whole entry): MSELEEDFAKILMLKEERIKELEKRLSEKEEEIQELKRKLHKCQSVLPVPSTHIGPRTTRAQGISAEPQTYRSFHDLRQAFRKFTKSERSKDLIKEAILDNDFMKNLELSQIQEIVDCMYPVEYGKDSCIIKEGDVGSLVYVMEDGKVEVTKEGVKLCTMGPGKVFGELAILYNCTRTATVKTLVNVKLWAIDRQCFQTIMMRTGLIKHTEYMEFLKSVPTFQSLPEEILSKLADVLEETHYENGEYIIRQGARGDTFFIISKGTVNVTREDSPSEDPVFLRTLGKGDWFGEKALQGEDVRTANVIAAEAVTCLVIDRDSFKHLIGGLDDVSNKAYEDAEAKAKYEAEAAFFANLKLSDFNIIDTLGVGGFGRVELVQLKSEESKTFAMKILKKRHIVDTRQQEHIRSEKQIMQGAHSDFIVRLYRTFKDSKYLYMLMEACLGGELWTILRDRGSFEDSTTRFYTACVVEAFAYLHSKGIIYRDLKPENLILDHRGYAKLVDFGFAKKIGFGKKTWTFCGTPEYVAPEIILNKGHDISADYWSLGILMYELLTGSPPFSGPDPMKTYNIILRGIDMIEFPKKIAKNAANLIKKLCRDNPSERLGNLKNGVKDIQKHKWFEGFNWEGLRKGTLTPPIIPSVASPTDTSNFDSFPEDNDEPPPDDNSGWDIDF
The note with it: at 0.1 µM.

Assay [15] has as its target T5, cGMP-dependent protein kinase 1 (Homo sapiens). The conditions noted are these: at 1 µM.
Assay [16] addresses T6, cGMP-dependent protein kinase 2 (Homo sapiens) (UniProt Q13237).
T6 sequence (whole entry): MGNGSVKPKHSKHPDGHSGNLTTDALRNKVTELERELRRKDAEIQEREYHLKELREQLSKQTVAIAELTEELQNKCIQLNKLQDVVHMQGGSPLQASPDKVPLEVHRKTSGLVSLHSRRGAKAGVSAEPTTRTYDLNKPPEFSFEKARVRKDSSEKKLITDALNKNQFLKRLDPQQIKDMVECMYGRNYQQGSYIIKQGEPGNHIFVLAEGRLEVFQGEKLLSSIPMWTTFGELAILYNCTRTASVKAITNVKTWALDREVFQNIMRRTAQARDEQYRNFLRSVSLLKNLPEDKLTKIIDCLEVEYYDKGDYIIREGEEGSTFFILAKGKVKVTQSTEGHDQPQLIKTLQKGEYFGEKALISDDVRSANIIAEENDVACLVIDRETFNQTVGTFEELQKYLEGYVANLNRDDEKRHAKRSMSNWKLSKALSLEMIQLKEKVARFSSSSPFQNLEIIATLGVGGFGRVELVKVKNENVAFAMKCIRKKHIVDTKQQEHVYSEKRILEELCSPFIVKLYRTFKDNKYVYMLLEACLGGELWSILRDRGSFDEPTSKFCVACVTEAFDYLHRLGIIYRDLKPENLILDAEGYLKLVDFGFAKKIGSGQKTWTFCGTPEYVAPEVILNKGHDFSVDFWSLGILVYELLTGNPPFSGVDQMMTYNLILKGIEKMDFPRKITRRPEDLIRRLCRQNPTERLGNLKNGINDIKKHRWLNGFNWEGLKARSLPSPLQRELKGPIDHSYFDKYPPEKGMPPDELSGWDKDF
The conditions noted are these: at 0.1 µM.

Assay [17] has as its target T6, cGMP-dependent protein kinase 2 (Homo sapiens). The note with it: at 1 µM.
The target in assay [18] is T7, cAMP-dependent protein kinase catalytic subunit PRKX (Homo sapiens) (UniProt P51817).
T7 sequence (whole entry): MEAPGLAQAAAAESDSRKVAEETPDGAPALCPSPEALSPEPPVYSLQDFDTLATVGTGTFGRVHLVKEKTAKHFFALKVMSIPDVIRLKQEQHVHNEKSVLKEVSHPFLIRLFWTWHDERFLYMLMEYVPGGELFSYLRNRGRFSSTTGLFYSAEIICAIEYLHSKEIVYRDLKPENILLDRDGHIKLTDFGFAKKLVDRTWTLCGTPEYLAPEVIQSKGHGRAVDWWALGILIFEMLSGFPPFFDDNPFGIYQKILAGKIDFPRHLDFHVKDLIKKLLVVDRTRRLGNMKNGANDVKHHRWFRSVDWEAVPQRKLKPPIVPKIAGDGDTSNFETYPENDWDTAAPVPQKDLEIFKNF
The conditions noted are these: at 0.1 µM.

In assay [19] the target is T7, cAMP-dependent protein kinase catalytic subunit PRKX (Homo sapiens). The conditions noted are these: at 1 µM.
The target in assay [20] is Rho-associated protein kinase 1 (Homo sapiens) (UniProt Q13464). The note with it: at 0.1 µM.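 Further: values are mean percent inhibition of ROCK1.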

Molecules are shown by their SMILES.

Protein kinase C theta type (Homo sapiens), sequence (Q04759 whole entry, looked up): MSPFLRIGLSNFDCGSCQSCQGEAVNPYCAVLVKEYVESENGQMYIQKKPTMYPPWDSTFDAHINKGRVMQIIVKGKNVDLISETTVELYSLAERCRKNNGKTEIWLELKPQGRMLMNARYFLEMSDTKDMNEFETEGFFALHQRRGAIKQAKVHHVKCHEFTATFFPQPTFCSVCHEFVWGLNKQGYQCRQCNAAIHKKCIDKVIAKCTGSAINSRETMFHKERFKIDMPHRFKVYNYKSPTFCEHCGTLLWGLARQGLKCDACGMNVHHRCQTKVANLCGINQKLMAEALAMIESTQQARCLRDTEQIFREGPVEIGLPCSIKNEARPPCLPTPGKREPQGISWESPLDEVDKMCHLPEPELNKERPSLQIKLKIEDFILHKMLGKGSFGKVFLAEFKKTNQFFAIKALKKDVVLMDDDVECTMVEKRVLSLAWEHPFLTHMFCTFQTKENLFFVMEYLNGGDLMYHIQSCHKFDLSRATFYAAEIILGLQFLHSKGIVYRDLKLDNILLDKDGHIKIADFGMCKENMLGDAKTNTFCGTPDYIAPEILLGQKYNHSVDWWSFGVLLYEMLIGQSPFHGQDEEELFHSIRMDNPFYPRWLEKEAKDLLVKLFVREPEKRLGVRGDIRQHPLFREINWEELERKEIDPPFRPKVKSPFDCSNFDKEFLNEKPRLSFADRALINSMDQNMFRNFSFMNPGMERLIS
Protein kinase C beta type (Homo sapiens), sequence (P05771 2-671 limits assumed): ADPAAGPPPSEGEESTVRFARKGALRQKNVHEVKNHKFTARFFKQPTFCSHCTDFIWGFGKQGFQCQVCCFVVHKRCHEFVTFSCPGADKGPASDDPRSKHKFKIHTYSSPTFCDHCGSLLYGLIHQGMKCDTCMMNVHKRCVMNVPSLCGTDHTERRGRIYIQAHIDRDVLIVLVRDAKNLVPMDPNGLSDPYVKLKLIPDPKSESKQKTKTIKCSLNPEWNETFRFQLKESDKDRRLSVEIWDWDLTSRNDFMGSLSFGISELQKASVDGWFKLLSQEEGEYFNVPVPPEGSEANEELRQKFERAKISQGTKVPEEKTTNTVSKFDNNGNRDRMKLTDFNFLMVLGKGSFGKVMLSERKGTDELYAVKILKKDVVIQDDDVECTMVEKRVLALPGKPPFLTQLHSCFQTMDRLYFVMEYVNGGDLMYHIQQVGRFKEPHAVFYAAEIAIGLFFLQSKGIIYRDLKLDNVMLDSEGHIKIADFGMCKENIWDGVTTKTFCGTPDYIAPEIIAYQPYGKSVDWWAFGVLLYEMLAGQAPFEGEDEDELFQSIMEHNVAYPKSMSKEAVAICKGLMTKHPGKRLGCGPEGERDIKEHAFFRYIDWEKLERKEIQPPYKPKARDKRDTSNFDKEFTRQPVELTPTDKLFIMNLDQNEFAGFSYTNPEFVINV
Rho-associated protein kinase 1 (Homo sapiens), sequence (Q13464 2-1354 limits assumed): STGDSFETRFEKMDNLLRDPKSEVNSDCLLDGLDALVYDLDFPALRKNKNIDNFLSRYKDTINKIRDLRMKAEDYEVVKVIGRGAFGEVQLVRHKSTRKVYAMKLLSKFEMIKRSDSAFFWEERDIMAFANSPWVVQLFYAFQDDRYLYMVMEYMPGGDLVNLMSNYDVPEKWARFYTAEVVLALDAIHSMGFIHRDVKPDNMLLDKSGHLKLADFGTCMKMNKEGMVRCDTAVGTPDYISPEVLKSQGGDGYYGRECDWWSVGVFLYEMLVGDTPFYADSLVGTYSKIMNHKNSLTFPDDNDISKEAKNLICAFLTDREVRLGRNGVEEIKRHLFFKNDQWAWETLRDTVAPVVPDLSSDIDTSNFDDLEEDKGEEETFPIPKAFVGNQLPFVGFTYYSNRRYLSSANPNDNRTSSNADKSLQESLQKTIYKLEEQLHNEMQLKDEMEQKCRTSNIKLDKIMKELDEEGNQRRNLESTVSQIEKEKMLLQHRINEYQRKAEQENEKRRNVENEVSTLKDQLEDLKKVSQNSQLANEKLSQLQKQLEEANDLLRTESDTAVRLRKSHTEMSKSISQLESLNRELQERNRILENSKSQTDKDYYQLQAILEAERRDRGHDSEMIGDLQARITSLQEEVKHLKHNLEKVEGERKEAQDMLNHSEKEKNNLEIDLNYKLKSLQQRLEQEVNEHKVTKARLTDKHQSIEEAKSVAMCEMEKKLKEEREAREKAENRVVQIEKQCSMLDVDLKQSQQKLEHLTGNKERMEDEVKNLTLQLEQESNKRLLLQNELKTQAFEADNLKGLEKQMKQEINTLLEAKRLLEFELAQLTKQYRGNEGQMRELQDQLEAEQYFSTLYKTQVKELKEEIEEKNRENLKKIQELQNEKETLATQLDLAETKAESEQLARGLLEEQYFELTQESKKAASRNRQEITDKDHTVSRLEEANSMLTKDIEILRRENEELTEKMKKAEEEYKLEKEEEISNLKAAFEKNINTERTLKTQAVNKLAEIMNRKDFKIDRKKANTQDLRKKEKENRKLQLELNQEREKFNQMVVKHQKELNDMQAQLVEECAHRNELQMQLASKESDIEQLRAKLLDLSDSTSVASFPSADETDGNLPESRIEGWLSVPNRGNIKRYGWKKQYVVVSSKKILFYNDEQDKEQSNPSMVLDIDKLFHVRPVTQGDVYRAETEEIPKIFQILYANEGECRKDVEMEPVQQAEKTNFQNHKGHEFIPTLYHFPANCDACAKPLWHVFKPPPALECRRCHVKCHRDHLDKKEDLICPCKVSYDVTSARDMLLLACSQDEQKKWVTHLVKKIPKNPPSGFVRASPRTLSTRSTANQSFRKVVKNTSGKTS

Consider `Fc1ccc(-c2cc(-c3c[nH]nc3-c3ccccn3)ccn2)cc1`, for which the inhibition in assay [1] was determined as 1.87%; in [2], 2.53%; in assay [3], 0.58%; in assay [4], 3.15%; in [5], 5.06%; in assay [6] it was 1.48%. In addition, the inhibition in assay [7] was 1.07%; in assay [8] it was 4.79%; in [9], 26.9%; in [10], 6.43%; in assay [11], 32.4%; in [12], 6.2%. Further, the inhibition in [13] was 20.5%; in assay [14], 1.49%; in assay [15], 4.77%; in assay [16], 1.37%; in [17], 2.9%; in assay [18], 1.98%. The values for the inhibition in [19] and in assay [20] were 5.03% and -0.11%, respectively.

Consider `COc1ccc(-c2oc3ncnc(N)c3c2-c2ccc(NC(=O)Nc3cc(C(F)(F)F)ccc3F)cc2)cc1`, for which the inhibition was 6.08% in assay [1]; 3.51% in assay [2]; 0.63% in [3]; 3.51% in assay [4]; 5.06% in assay [5]; 1.71% in assay [6]. Besides, the inhibition in [7] was found to be 4.49%; in [8], 2.73%; in assay [9], 3.09%; in assay [10] it was 3.37%; in assay [11], 3.15%; in [12] it was 3.02%. For the same compound, the inhibition was 2.96% in assay [13]; 4.53% in assay [14]; 3.73% in assay [15]; 3.35% in assay [16]; 5.54% in assay [17]; 4.23% in [18]. Also, the inhibition in assay [19] came to 3.47%; in assay [20], 2.21%.
